Our source for the log2 fold change values is the supplement of paper PMC10849652.

About 7,900 targets were measured; listed, in parts, are those with a hit and a random draw of the rest. About 0.6% of all pairs of compound and target were hits. A number with no mark means an inactive call.

UniProt Q53FT3, sequence (Q53FT3 whole entry, looked up): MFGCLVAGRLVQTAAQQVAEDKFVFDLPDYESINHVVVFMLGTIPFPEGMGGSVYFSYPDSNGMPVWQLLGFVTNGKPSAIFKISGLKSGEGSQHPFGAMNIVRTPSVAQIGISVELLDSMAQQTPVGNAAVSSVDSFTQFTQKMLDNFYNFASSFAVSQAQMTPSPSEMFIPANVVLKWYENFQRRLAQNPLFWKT
UniProt Q96JB3, sequence (Q96JB3 whole entry, looked up): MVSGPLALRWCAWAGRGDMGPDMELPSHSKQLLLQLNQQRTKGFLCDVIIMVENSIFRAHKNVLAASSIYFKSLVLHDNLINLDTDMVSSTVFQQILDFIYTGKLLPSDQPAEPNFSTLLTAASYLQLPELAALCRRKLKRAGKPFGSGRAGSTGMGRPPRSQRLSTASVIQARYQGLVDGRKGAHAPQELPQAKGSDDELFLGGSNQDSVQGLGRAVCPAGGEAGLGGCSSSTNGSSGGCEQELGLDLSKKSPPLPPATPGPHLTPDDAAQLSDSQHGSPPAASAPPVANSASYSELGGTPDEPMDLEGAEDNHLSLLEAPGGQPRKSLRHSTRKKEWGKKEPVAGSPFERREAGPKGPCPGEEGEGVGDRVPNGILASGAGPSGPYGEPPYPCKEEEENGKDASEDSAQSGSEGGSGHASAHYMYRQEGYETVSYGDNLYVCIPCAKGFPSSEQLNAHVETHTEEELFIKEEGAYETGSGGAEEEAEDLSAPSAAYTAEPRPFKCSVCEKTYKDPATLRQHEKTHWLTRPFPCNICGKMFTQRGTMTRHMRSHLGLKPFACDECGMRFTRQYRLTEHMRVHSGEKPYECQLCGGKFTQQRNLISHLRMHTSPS
UniProt Q9H4A6, sequence (Q9H4A6 whole entry, looked up): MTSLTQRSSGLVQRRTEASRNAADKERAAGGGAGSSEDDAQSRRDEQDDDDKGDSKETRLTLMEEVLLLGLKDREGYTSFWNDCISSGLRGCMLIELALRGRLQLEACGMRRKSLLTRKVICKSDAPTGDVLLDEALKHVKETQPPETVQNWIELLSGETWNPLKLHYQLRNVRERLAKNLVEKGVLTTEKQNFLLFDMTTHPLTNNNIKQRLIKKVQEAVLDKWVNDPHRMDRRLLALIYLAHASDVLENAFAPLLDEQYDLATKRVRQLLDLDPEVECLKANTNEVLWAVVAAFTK
UniProt Q9P2H3, sequence (Q9P2H3 whole entry, looked up): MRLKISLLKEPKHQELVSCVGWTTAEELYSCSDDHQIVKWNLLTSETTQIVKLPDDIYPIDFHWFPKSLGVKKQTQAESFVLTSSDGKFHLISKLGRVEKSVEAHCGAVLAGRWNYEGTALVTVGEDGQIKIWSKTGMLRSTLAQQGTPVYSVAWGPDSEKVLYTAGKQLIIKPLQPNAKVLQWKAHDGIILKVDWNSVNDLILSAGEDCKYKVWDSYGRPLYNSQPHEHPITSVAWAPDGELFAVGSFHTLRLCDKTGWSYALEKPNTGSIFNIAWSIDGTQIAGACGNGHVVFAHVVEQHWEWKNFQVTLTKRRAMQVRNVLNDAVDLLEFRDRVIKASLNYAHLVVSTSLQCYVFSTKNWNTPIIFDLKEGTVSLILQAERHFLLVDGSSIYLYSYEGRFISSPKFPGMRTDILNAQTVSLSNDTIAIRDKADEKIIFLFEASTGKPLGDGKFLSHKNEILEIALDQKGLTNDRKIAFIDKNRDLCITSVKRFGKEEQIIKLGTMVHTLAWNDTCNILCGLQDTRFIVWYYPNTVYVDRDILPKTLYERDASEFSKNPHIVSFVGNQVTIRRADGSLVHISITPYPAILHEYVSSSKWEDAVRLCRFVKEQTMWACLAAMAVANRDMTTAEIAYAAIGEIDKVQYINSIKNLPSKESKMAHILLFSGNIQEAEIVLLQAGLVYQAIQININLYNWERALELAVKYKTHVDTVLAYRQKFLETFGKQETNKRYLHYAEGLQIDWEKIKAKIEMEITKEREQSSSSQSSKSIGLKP
UniProt Q658Y4, sequence (Q658Y4 whole entry, looked up): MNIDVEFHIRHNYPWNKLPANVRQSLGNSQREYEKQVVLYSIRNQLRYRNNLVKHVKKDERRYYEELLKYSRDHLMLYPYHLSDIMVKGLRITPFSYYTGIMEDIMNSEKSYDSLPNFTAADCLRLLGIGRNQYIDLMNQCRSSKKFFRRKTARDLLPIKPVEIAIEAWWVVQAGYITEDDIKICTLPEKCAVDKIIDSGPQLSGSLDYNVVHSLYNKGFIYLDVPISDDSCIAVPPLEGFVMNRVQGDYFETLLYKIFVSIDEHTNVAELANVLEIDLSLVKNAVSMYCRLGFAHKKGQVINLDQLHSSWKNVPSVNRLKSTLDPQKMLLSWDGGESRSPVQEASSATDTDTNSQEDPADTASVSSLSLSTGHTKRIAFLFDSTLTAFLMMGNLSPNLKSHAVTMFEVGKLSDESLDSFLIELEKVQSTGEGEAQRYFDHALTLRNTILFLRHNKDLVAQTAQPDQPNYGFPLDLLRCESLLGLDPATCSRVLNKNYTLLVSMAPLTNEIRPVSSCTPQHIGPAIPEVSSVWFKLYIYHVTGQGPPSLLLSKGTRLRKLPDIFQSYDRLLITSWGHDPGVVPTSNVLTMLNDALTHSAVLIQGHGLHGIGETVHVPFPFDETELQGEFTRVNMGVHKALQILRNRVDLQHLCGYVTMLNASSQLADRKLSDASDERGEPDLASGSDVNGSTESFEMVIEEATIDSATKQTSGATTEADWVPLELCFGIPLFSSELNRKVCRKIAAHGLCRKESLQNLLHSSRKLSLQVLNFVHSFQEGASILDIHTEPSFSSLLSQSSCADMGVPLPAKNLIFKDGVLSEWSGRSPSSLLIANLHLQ
UniProt P14324, sequence (P14324 whole entry, looked up): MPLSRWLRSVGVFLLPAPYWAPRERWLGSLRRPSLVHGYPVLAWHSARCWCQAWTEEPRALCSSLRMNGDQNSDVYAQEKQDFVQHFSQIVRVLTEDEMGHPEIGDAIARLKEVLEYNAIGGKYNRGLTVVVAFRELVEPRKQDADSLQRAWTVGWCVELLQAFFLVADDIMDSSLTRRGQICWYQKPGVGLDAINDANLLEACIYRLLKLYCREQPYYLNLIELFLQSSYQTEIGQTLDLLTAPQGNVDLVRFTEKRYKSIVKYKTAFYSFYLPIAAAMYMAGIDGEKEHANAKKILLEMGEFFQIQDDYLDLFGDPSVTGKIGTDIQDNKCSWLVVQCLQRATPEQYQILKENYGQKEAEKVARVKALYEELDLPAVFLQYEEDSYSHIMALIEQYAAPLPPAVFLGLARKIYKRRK
UniProt O15347, sequence (O15347 whole entry, looked up): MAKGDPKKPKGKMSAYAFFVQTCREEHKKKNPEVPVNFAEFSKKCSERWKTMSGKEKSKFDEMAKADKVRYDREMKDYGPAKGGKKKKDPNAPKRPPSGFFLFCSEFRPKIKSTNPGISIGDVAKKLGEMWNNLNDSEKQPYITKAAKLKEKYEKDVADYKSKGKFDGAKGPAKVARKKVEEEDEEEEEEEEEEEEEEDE
UniProt O75146, sequence (O75146 whole entry, looked up): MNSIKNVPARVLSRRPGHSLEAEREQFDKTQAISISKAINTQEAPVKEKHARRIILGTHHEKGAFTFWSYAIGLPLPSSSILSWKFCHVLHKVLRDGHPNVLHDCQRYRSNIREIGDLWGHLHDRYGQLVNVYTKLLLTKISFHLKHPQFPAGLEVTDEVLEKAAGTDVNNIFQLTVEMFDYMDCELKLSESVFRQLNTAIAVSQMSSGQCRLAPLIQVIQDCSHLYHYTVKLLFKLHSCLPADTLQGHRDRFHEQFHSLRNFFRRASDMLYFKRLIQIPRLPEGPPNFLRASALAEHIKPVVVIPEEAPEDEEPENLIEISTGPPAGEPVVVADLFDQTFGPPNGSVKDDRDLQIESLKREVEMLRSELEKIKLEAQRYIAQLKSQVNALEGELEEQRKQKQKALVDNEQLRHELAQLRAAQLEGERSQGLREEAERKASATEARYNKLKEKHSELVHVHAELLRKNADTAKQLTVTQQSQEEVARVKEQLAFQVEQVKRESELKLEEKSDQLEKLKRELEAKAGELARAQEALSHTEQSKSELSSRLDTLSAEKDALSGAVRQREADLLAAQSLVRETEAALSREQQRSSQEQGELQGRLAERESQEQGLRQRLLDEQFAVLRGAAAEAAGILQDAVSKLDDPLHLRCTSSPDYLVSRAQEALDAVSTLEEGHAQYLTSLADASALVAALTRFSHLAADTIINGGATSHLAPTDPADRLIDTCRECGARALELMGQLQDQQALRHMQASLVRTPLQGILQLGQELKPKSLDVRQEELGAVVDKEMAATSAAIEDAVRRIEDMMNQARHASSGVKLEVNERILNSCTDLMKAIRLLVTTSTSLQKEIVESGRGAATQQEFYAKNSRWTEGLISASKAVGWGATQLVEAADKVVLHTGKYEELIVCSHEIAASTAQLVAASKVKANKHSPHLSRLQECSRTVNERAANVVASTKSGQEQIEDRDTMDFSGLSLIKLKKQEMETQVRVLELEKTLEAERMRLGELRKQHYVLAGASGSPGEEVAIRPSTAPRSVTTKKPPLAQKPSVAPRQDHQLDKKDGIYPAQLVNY
UniProt Q9Y6M1, sequence (Q9Y6M1 whole entry, looked up): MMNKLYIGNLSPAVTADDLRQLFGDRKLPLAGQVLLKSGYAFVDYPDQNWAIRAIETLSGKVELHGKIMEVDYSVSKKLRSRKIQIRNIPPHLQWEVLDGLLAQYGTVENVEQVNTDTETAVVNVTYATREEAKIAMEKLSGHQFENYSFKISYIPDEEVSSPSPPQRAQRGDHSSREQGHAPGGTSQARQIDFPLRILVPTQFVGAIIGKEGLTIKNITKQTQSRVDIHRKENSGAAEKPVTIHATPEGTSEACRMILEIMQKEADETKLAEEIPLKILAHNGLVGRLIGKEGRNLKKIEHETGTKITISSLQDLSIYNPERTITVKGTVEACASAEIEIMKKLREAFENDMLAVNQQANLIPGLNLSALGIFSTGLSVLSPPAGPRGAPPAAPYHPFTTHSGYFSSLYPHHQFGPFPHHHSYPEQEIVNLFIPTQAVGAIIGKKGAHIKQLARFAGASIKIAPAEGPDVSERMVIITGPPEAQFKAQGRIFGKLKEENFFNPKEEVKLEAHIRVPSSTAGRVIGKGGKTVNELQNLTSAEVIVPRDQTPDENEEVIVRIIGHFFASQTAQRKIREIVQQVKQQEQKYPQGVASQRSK

Compound in one experiment: C1COCCN1CCN2C3=CC=CC=C3N=C2NC(=O)C4=CC(=CC=C4)[N+](=O)[O-] [IRAK-1-4 Inhibitor I]
In words: log2 fold change, soluble protein after heating vs DMSO (PISA); higher = thermal stabilisation; K562 cells, 10 uM, 30 min; active = over 0.2 and 3.5 SD of the protein, either way, in both replicates (recomputed). The essentials: (§1)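 K562 cells at 2×10^6 cells/mL were treated for 30 min with 10 μM compound, and aliquots were heated for 3 min over 48°C-58°C before pooling. Extraction used PBS with 0.5% NP-40 at 4°C, and soluble protein was the supernatant after 21,000xg for 90 min, measured by TMTpro 16plex LC-MS/MS with channel sums equalised. Thermal stability values, relative to control samples and from duplicates, are log2 fold changes.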
As for GLCCI1 (UniProt Q86VQ1), the log2 fold change is 0.062.

For GSK3A (UniProt P49840), the log2 fold change was 0.099.

HIST2H3A (UniProt Q71DI3): the log2 fold change was -0.269.

Regarding GEMIN6 (UniProt Q8WXD5), the log2 fold change was 0.035.

For IFT80 isoform 3 (UniProt Q9P2H3), the log2 fold change was 0.03.

In the case of FKBP4 (UniProt Q02790), the log2 fold change was 0.

With HIC2 (UniProt Q96JB3), the log2 fold change was -0.073.

Take FAM91A1 (UniProt Q658Y4): the log2 fold change was 0.092.

With HIKESHI (UniProt Q53FT3), the log2 fold change is 0.013.

In the case of HSPA8 (UniProt E9PK54), the log2 fold change was -0.051.

On to GTF2A2 (UniProt P52657), for which the log2 fold change is 0.013.

For the target GBE1 (UniProt Q04446), the log2 fold change is -0.241.

In the case of HMGB3 (UniProt O15347), the log2 fold change was 0.071.

Regarding FANCD2 isoform 1 (UniProt Q9BXW9), the log2 fold change was -0.002.

For the target HBZ (UniProt P02008), the log2 fold change is 0.025.

GLIPR2 (UniProt Q9H4G4): the log2 fold change is 0.038.

Take GMEB1 (UniProt Q9Y692): the log2 fold change was -0.033.

In the case of HTATIP2 isoform 3 (UniProt Q9BUP3), the log2 fold change was 0.007.

GOLPH3 (UniProt Q9H4A6): the log2 fold change is 0.033.

As to HIP1R (UniProt O75146), the log2 fold change was 0.029.

Regarding GCSH (UniProt P23434), the log2 fold change was 0.027.

GALNT11 (UniProt Q8NCW6): the log2 fold change is -0.008.

With FDPS (UniProt P14324), the log2 fold change was -0.127.

As for FEN1 (UniProt P39748), the log2 fold change was -0.071.

GEMIN5 (UniProt Q8TEQ6): the log2 fold change was -0.037.

Take HMG20A (UniProt Q9NP66): the log2 fold change is -0.05.

On to GALNT2 (UniProt Q10471), for which the log2 fold change was 0.009.

As to IGF2BP2 (UniProt Q9Y6M1), the log2 fold change is -0.168.

GOLGA8R (UniProt I6L899): the log2 fold change was 0.003.

On to GEMIN2 (UniProt O14893), for which the log2 fold change is -0.046.

As for IFT74 (UniProt Q96LB3), the log2 fold change was 0.067.

As to HSPA2 (UniProt P54652), the log2 fold change was 0.008.

As to HNRNPK isoform 2 (UniProt P61978), the log2 fold change is -0.014.

As to HNRNPH1 (UniProt P31943), the log2 fold change was -0.032.

For FIBP (UniProt O43427), the log2 fold change was 0.026.

Compound in the next experiment: C=CC(=O)N1CCC[C@@H](n2nc(-c3ccc(Oc4ccccc4)cc3)c3c(N)ncnc32)C1 [ibrutinib]
The experiment is described as above. The essentials:
as §1
Turning to GLCCI1 (UniProt Q86VQ1), the log2 fold change is 0.013.

As for GSK3A (UniProt P49840), the log2 fold change is 0.011.

HIST2H3A (UniProt Q71DI3): the log2 fold change is 0.081.

As for GEMIN6 (UniProt Q8WXD5), the log2 fold change was 0.021.

Take IFT80 isoform 3 (UniProt Q9P2H3): the log2 fold change is 0.099.

Consider FKBP4 (UniProt Q02790), for which the log2 fold change was -0.005.

Regarding HIC2 (UniProt Q96JB3), the log2 fold change is 0.123.

Regarding FAM91A1 (UniProt Q658Y4), the log2 fold change is -0.025.

In the case of HIKESHI (UniProt Q53FT3), the log2 fold change was -0.041.

As to HSPA8 (UniProt E9PK54), the log2 fold change was -0.012.

Consider GTF2A2 (UniProt P52657), for which the log2 fold change was -0.028.

Turning to GBE1 (UniProt Q04446), the log2 fold change was -0.026.

With HMGB3 (UniProt O15347), the log2 fold change is 0.038.

On to FANCD2 isoform 1 (UniProt Q9BXW9), for which the log2 fold change was 0.025.

HBZ (UniProt P02008): the log2 fold change is -0.001.

Turning to GLIPR2 (UniProt Q9H4G4), the log2 fold change is -0.047.

GMEB1 (UniProt Q9Y692): the log2 fold change is -0.031.

With HTATIP2 isoform 3 (UniProt Q9BUP3), the log2 fold change is 0.003.

GOLPH3 (UniProt Q9H4A6): the log2 fold change was -0.035.

Regarding HIP1R (UniProt O75146), the log2 fold change was -0.027.

GCSH (UniProt P23434): the log2 fold change is -0.002.

Consider GALNT11 (UniProt Q8NCW6), for which the log2 fold change was -0.088.

Consider FDPS (UniProt P14324), for which the log2 fold change is -0.066.

Take FEN1 (UniProt P39748): the log2 fold change is -0.016.

Regarding GEMIN5 (UniProt Q8TEQ6), the log2 fold change is -0.014.

For HMG20A (UniProt Q9NP66), the log2 fold change was 0.043.

Regarding GALNT2 (UniProt Q10471), the log2 fold change is -0.019.

Consider IGF2BP2 (UniProt Q9Y6M1), for which the log2 fold change was 0.048.

Consider GOLGA8R (UniProt I6L899), for which the log2 fold change was 0.04.

For the target GEMIN2 (UniProt O14893), the log2 fold change is 0.055.

Consider IFT74 (UniProt Q96LB3), for which the log2 fold change is 0.146.

On to HSPA2 (UniProt P54652), for which the log2 fold change is -0.006.

For HNRNPK isoform 2 (UniProt P61978), the log2 fold change is -0.014.

Turning to HNRNPH1 (UniProt P31943), the log2 fold change was 0.048.

FIBP (UniProt O43427): the log2 fold change is 0.019.
